Numbering of substitutions follows the chain as printed.
What was measured:
Test in all cases: PBM; 200 nM protein, PBS
Details in all cases: dsDNA, one strand shown
NKX2-5 [1] = target: NKX2-5 (Homo sapiens, UniProt P52952 125-210, R139K)
NKX2-5 [2] = target: NKX2-5 (Homo sapiens, UniProt P52952 125-210)
PRRX1 = PRRX1 (Homo sapiens, UniProt P54821 80-166, F113S)
NKX2-4 [3] = target: T1, NKX2-4 (Homo sapiens, UniProt Q9H2Z4 175-261, P217L)
T1 sequence: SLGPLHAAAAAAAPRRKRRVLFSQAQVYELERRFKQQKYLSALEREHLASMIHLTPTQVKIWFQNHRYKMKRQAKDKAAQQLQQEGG

NKX2-4 [4] = target: T2, NKX2-4 (Homo sapiens, UniProt Q9H2Z4 175-261, T231S)
T2 sequence: T1 sequence with L43P, T57S

NKX2-4 [5] = target: T3, NKX2-4 (Homo sapiens, UniProt Q9H2Z4 175-261)
T3 sequence: T1 sequence with L43P

NKX2-6 [6] = target: T4, NKX2-6 (Homo sapiens, UniProt A6NCS4 118-204, R150C)
T4 sequence: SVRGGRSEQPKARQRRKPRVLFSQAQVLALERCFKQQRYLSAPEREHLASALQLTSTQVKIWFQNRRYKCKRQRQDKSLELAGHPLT

NKX2-6 [7] = target: T5, NKX2-6 (Homo sapiens, UniProt A6NCS4 118-204)
T5 sequence: T4 sequence with C33R

NKX2-4 [8] = target: T6, NKX2-4 (Homo sapiens, UniProt Q9H2Z4 175-261, R246Q)
T6 sequence: T1 sequence with L43P, R72Q

NKX2-6 [9] = target: T7, NKX2-6 (Homo sapiens, UniProt A6NCS4 118-204, F151L)
T7 sequence: T4 sequence with C33R, F34L

NKX3-2 [10] = target: NKX3-2 (Homo sapiens, UniProt P78367 192-278, P234S)
NKX3-2 [11] = target: NKX3-2 (Homo sapiens, UniProt P78367 192-278)
HOXB4 [12] = target: HOXB4 (Homo sapiens, UniProt P17483 148-234)
HOXB6 [13] = target: HOXB6 (Homo sapiens, UniProt P17509 132-218, K202E)
HOXB4 [14] = target: HOXB4 (Homo sapiens, UniProt P17483 148-234, V174I)
HOXB6 [15] = target: HOXB6 (Homo sapiens, UniProt P17509 132-218)
Sequence of HOXB6 (Homo sapiens, UniProt P17509 132-218) (P17509 132-218): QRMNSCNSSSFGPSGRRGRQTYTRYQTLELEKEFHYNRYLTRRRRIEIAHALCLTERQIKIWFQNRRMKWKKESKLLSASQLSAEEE

Sequence of NKX3-2 (Homo sapiens, UniProt P78367 192-278, P234S) (P78367 192-278 P234S): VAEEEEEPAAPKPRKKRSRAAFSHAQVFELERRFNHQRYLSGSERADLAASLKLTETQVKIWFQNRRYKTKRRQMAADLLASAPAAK
Sequence of NKX2-5 (Homo sapiens, UniProt P52952 125-210, R139K) (P52952 125-210 R139K): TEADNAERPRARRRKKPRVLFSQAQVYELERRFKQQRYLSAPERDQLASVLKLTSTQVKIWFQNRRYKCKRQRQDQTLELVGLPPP
Sequence of HOXB4 (Homo sapiens, UniProt P17483 148-234) (P17483 148-234): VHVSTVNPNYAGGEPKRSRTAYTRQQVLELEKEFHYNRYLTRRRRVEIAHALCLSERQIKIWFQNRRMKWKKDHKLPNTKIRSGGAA
Sequence of NKX2-5 (Homo sapiens, UniProt P52952 125-210) (P52952 125-210): as the sequence (P52952 125-210 R139K) above, with K15R counted along it
Sequence of HOXB4 (Homo sapiens, UniProt P17483 148-234, V174I) (P17483 148-234 V174I): as the sequence (P17483 148-234) above, with V27I counted along it
Sequence of NKX3-2 (Homo sapiens, UniProt P78367 192-278) (P78367 192-278): as the sequence (P78367 192-278 P234S) above, with S43P counted along it
Sequence of PRRX1 (P54821 80-166 F113S): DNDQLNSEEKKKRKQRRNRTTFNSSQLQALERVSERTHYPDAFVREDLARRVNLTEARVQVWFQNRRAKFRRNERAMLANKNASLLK
Sequence of HOXB6 (Homo sapiens, UniProt P17509 132-218, K202E) (P17509 132-218 K202E): as the sequence (P17509 132-218) above, with K71E counted along it

Row | Sequence | binding signal (NKX2-5 [1]) | binding signal (NKX2-5 [2]) | binding signal (PRRX1) | binding signal (NKX2-4 [3]) | binding signal (NKX2-4 [4]) | binding signal (NKX2-4 [5]) | binding signal (NKX2-6 [6]) | binding signal (NKX2-6 [7]) | binding signal (NKX2-4 [8]) | binding signal (NKX2-6 [9]) | binding signal (NKX3-2 [10]) | binding signal (NKX3-2 [11]) | binding signal (HOXB4 [12]) | binding signal (HOXB6 [13]) | binding signal (HOXB4 [14]) | binding signal (HOXB6 [15])
1 | CCAGCGCG | 8.57 upbm affinity estimate (log intensity, higher = more binding, comparable within an allelic series) | 8.52 upbm affinity estimate (log intensity, higher = more binding, comparable within an allelic series) |  |  |  |  |  |  |  |  |  |  |  |  |  | 
2 | AATTAGCT | 10.5 upbm affinity estimate (log intensity, higher = more binding, comparable within an allelic series) | 10.6 upbm affinity estimate (log intensity, higher = more binding, comparable within an allelic series) | 11.1 upbm affinity estimate (log intensity, higher = more binding, comparable within an allelic series) |  |  |  |  |  |  |  |  |  |  |  |  | 
3 | GGCACTTA | 13.1 upbm affinity estimate (log intensity, higher = more binding, comparable within an allelic series) | 13 upbm affinity estimate (log intensity, higher = more binding, comparable within an allelic series) |  | 12.7 upbm affinity estimate (log intensity, higher = more binding, comparable within an allelic series) | 13.1 upbm affinity estimate (log intensity, higher = more binding, comparable within an allelic series) | 12.6 upbm affinity estimate (log intensity, higher = more binding, comparable within an allelic series) | 12.1 upbm affinity estimate (log intensity, higher = more binding, comparable within an allelic series) | 13.8 upbm affinity estimate (log intensity, higher = more binding, comparable within an allelic series) | 13.2 upbm affinity estimate (log intensity, higher = more binding, comparable within an allelic series) | 11.4 upbm affinity estimate (log intensity, higher = more binding, comparable within an allelic series) | 13.3 upbm affinity estimate (log intensity, higher = more binding, comparable within an allelic series) | 13.4 upbm affinity estimate (log intensity, higher = more binding, comparable within an allelic series) |  |  |  | 
4 | ACGGCGGC | 9 upbm affinity estimate (log intensity, higher = more binding, comparable within an allelic series) | 8.98 upbm affinity estimate (log intensity, higher = more binding, comparable within an allelic series) |  |  |  |  |  |  |  |  |  |  | 7.36 upbm affinity estimate (log intensity, higher = more binding, comparable within an allelic series) | 8.91 upbm affinity estimate (log intensity, higher = more binding, comparable within an allelic series) | 7.56 upbm affinity estimate (log intensity, higher = more binding, comparable within an allelic series) | 9.12 upbm affinity estimate (log intensity, higher = more binding, comparable within an allelic series)
5 | CGCCCGAG | 8.73 upbm affinity estimate (log intensity, higher = more binding, comparable within an allelic series) | 8.76 upbm affinity estimate (log intensity, higher = more binding, comparable within an allelic series) |  |  |  |  |  |  |  |  |  |  | 7.76 upbm affinity estimate (log intensity, higher = more binding, comparable within an allelic series) |  | 7.79 upbm affinity estimate (log intensity, higher = more binding, comparable within an allelic series) | 
6 | CACGCGTG | 8.8 upbm affinity estimate (log intensity, higher = more binding, comparable within an allelic series) | 8.74 upbm affinity estimate (log intensity, higher = more binding, comparable within an allelic series) | 9.36 upbm affinity estimate (log intensity, higher = more binding, comparable within an allelic series) |  |  |  |  |  |  |  |  |  | 7.77 upbm affinity estimate (log intensity, higher = more binding, comparable within an allelic series) |  | 7.9 upbm affinity estimate (log intensity, higher = more binding, comparable within an allelic series) | 
7 | CCACTTCA | 12.9 upbm affinity estimate (log intensity, higher = more binding, comparable within an allelic series) | 12.9 upbm affinity estimate (log intensity, higher = more binding, comparable within an allelic series) |  | 12.9 upbm affinity estimate (log intensity, higher = more binding, comparable within an allelic series) | 13.2 upbm affinity estimate (log intensity, higher = more binding, comparable within an allelic series) | 12.7 upbm affinity estimate (log intensity, higher = more binding, comparable within an allelic series) | 12 upbm affinity estimate (log intensity, higher = more binding, comparable within an allelic series) | 13.7 upbm affinity estimate (log intensity, higher = more binding, comparable within an allelic series) | 13.4 upbm affinity estimate (log intensity, higher = more binding, comparable within an allelic series) | 11 upbm affinity estimate (log intensity, higher = more binding, comparable within an allelic series) | 12.8 upbm affinity estimate (log intensity, higher = more binding, comparable within an allelic series) | 12.8 upbm affinity estimate (log intensity, higher = more binding, comparable within an allelic series) |  |  |  | 
8 | GTACTTAA | 13.1 upbm affinity estimate (log intensity, higher = more binding, comparable within an allelic series) | 12.9 upbm affinity estimate (log intensity, higher = more binding, comparable within an allelic series) |  | 12.8 upbm affinity estimate (log intensity, higher = more binding, comparable within an allelic series) | 13.2 upbm affinity estimate (log intensity, higher = more binding, comparable within an allelic series) | 12.6 upbm affinity estimate (log intensity, higher = more binding, comparable within an allelic series) | 12 upbm affinity estimate (log intensity, higher = more binding, comparable within an allelic series) | 13.9 upbm affinity estimate (log intensity, higher = more binding, comparable within an allelic series) | 13.3 upbm affinity estimate (log intensity, higher = more binding, comparable within an allelic series) | 11.2 upbm affinity estimate (log intensity, higher = more binding, comparable within an allelic series) | 12.7 upbm affinity estimate (log intensity, higher = more binding, comparable within an allelic series) | 12.8 upbm affinity estimate (log intensity, higher = more binding, comparable within an allelic series) |  |  |  | 
9 | ACCACTTA | 13.2 upbm affinity estimate (log intensity, higher = more binding, comparable within an allelic series) | 13.1 upbm affinity estimate (log intensity, higher = more binding, comparable within an allelic series) |  | 12.7 upbm affinity estimate (log intensity, higher = more binding, comparable within an allelic series) | 13.1 upbm affinity estimate (log intensity, higher = more binding, comparable within an allelic series) | 12.6 upbm affinity estimate (log intensity, higher = more binding, comparable within an allelic series) | 12.3 upbm affinity estimate (log intensity, higher = more binding, comparable within an allelic series) | 14 upbm affinity estimate (log intensity, higher = more binding, comparable within an allelic series) | 13.2 upbm affinity estimate (log intensity, higher = more binding, comparable within an allelic series) | 11.4 upbm affinity estimate (log intensity, higher = more binding, comparable within an allelic series) | 13.3 upbm affinity estimate (log intensity, higher = more binding, comparable within an allelic series) | 13.3 upbm affinity estimate (log intensity, higher = more binding, comparable within an allelic series) |  |  |  | 
10 | CTACTTAA | 12.4 upbm affinity estimate (log intensity, higher = more binding, comparable within an allelic series) | 12.3 upbm affinity estimate (log intensity, higher = more binding, comparable within an allelic series) |  | 12.5 upbm affinity estimate (log intensity, higher = more binding, comparable within an allelic series) | 12.9 upbm affinity estimate (log intensity, higher = more binding, comparable within an allelic series) | 12.4 upbm affinity estimate (log intensity, higher = more binding, comparable within an allelic series) | 11.5 upbm affinity estimate (log intensity, higher = more binding, comparable within an allelic series) | 13.6 upbm affinity estimate (log intensity, higher = more binding, comparable within an allelic series) | 13 upbm affinity estimate (log intensity, higher = more binding, comparable within an allelic series) | 10.6 upbm affinity estimate (log intensity, higher = more binding, comparable within an allelic series) |  |  |  |  |  | 
11 | AAGTACCC | 12.4 upbm affinity estimate (log intensity, higher = more binding, comparable within an allelic series) | 12.2 upbm affinity estimate (log intensity, higher = more binding, comparable within an allelic series) |  | 12.4 upbm affinity estimate (log intensity, higher = more binding, comparable within an allelic series) | 12.9 upbm affinity estimate (log intensity, higher = more binding, comparable within an allelic series) | 12.3 upbm affinity estimate (log intensity, higher = more binding, comparable within an allelic series) | 11.7 upbm affinity estimate (log intensity, higher = more binding, comparable within an allelic series) | 13.4 upbm affinity estimate (log intensity, higher = more binding, comparable within an allelic series) | 12.9 upbm affinity estimate (log intensity, higher = more binding, comparable within an allelic series) | 10.5 upbm affinity estimate (log intensity, higher = more binding, comparable within an allelic series) | 12.8 upbm affinity estimate (log intensity, higher = more binding, comparable within an allelic series) | 12.8 upbm affinity estimate (log intensity, higher = more binding, comparable within an allelic series) |  |  |  | 
12 | CACTTATC | 12.8 upbm affinity estimate (log intensity, higher = more binding, comparable within an allelic series) | 12.8 upbm affinity estimate (log intensity, higher = more binding, comparable within an allelic series) |  | 12.7 upbm affinity estimate (log intensity, higher = more binding, comparable within an allelic series) | 13 upbm affinity estimate (log intensity, higher = more binding, comparable within an allelic series) | 12.5 upbm affinity estimate (log intensity, higher = more binding, comparable within an allelic series) | 12.1 upbm affinity estimate (log intensity, higher = more binding, comparable within an allelic series) | 13.8 upbm affinity estimate (log intensity, higher = more binding, comparable within an allelic series) | 13.2 upbm affinity estimate (log intensity, higher = more binding, comparable within an allelic series) | 11.2 upbm affinity estimate (log intensity, higher = more binding, comparable within an allelic series) | 12.7 upbm affinity estimate (log intensity, higher = more binding, comparable within an allelic series) | 12.8 upbm affinity estimate (log intensity, higher = more binding, comparable within an allelic series) |  |  |  | 
13 | AACACTTA | 12.7 upbm affinity estimate (log intensity, higher = more binding, comparable within an allelic series) | 12.6 upbm affinity estimate (log intensity, higher = more binding, comparable within an allelic series) |  | 12.5 upbm affinity estimate (log intensity, higher = more binding, comparable within an allelic series) | 12.8 upbm affinity estimate (log intensity, higher = more binding, comparable within an allelic series) | 12.4 upbm affinity estimate (log intensity, higher = more binding, comparable within an allelic series) | 11.8 upbm affinity estimate (log intensity, higher = more binding, comparable within an allelic series) | 13.6 upbm affinity estimate (log intensity, higher = more binding, comparable within an allelic series) | 12.9 upbm affinity estimate (log intensity, higher = more binding, comparable within an allelic series) | 11.3 upbm affinity estimate (log intensity, higher = more binding, comparable within an allelic series) | 12.7 upbm affinity estimate (log intensity, higher = more binding, comparable within an allelic series) | 12.7 upbm affinity estimate (log intensity, higher = more binding, comparable within an allelic series) |  |  |  | 

Source: article PMC11006913
